Measured values taken from PubChem BioAssay (Tox21).
Inconclusive results are not listed. Where a call stands in place of a potency, no number is given. Unmarked numbers belong to inactive results. Calls of active or inactive are those of the source. Calls follow the shape of the dose curve; as a rule, active = well fitted cell-killing curve with a large enough effect in the repeat runs; inconclusive = weak or mixed curves; inactive = flat fitted curve, though single readings scatter.

Assay: qHTS assay to identify small molecule antagonists of the TGF-beta/Smad signaling pathway - cell viability counter screen (AID 1346824); also: nearly all actives have a fitted effect of over 50% in size
Details: SBE-bla HEK293T viability, CellTiter-Glo luminescence; series mostly up to 76.8 µM; viability change, negative = cytotoxic: at the top concentration
Text: U.S. Tox21 Program National Center for Advancing Translational Sciences [NCATS] NIH Chemical Genomics Center [NCGC] U.S. Environmental Protection Agency [EPA] National Institutes of Environmental Health Sciences [NIEHS] National Toxicology Program [NTP] U.S. Food and Drug Administration [FDA] Tox21 Assay Overview: Transforming growth factor beta (TGF-beta) superfamily consists of a large number of structurally related dimeric proteins that act as hormones or local mediators in regulating a wide range of biological functions. This superfamily includes TGF-betas themselves, the bone morphogenetic proteins (BMPs) and the activins. These ligands induce oligomerization of serine/threonine receptor kinases and phosphorylate the cytoplasmic signaling molecules of Smad protein family. CellSensor SBE-bla HEK 293T cell line (Life Technologies, Carlsbad, CA), responsive to TGF-beta was used to screen Tox21 10K compound library for identification of agonists/antagonists of the Smad signaling pathway. This cell line contains a beta-lactamase reporter gene under control of the Smad binding element (SBE) stably integrated into HEK 293T cells. Also cytotoxicity of the compounds was tested in parallel by measuring the cell viability using CellTiter-Glo assay system in the same wells.
Tox21 Assay Protocol Summary: SBE-bla HEK 293T cells were dispensed at 4,000/well in 5 uL of assay medium into black wall/clear-bottom 1536-well plates using a Multidrop Combi (ThermoFisher Scientific, Waltham, MA) dispenser. After the assay plates were incubated at 37 C and 5% CO2 for an overnight, 23 nL of compounds dissolved in DMSO, positive controls or DMSO only was transferred to the assay plate by a Pintool station (Kalypsys, San Diego, CA). Compound transfer was followed by the addition of 1 uL of 0.25 ng/mL TGF-beta1 or assay buffer using two separate tips of Flying Reagent Dispenser (FRD, Aurora Discovery, San Diego, CA). The assay plates were incubated at 37 C and 5% CO2 for 5 hr. One uL of LiveBLAzer B/G FRET substrate (Life Technologies) was added using a Flying Reagent Dispenser (FRD, Aurora Discovery, San Diego, CA) and the plates were incubated at room temperature for 2 hr. Fluorescence intensity (405 nm excitation, 460 nm and 530 nm emissions) was measured using an Envision plate reader (PerkinElmer, Shelton, CT). For cytotoxicity read, 4 uL of CellTiter-Glo reagent (Promega Corporation, Madison, WI) was added to each well of the assay plates using FRD. After 30 min incubation at room temperature, the luminescence intensity was measured using ViewLux plate reader (PerkinElmer).

| Compound | Potency | viability change, negative = cytotoxic |
| --- | --- | --- |
| NS(=O)(=O)c1cc2c(cc1Cl)NC=NS2(=O)=O | inactive |  |
| O=S(=O)(O)CCS | inactive |  |
| CCCCCCCCC | inactive |  |
| O=S(=O)(O)c1cc(S(=O)(=O)O)c2c(N=Nc3ccccc3)c(O)ccc2c1 | inactive |  |
| CC1CC(OC(=O)c2ccccc2O)CC(C)(C)C1 (stereo not given) | inactive |  |
| C=C1C2CCC(C2)C1(C)C (stereo not given) | inactive |  |
| COCC(=O)O | inactive |  |
| NCCc1ccc(O)c(O)c1 | inactive |  |
| C=C1CC[C@H](O)CC1=C/C=C1\CCC[C@]2(C)[C@@H]([C@H](C)/C=C/[C@H](C)C(C)C)CC[C@@H]12 |  | 1.29% |
| O=C(Cl)c1c(Cl)c(Cl)c(C(=O)Cl)c(Cl)c1Cl | inactive |  |
| O=[N+]([O-])c1cc(N(CCO)CCO)ccc1NCCO | inactive |  |
| CC[Si](OC(C)=O)(OC(C)=O)OC(C)=O | inactive |  |
| COC(=O)Nc1nc2ccc(Sc3ccccc3)cc2[nH]1 | inactive |  |
| CN(C)c1ccc(C(=N)c2ccc(N(C)C)cc2)cc1 |  | -17.7% |
| NCCNCCNCCNCCN | inactive |  |
| Cn1c([N+](=O)[O-])cnc1COC(N)=O | inactive |  |
| CCCCC(CC)COC(C)=O (stereo not given) | inactive |  |
| CC1COc2ccccc2N1C(=O)C(Cl)Cl (stereo not given) | inactive |  |
| Nc1c(S(=O)(=O)O)cc(Br)c2c1C(=O)c1ccccc1C2=O |  | -6.84% [at 35.3 µM] |
| NC(=O)NNc1ccccc1 | inactive |  |

| Compound | Potency | viability change, negative = cytotoxic |
| --- | --- | --- |
| OCC#CCO | inactive |  |
| Cc1ccc(C)c(C)c1 | inactive |  |
| CC(C)(N=C=O)c1cccc(C(C)(C)N=C=O)c1 | inactive |  |
| O=[N+]([O-])c1cccc(Cl)c1 | inactive |  |
| CNC[C@H](O)[C@@H](O)[C@H](O)[C@H](O)CO | inactive |  |
| COC(=O)c1ccccc1O | inactive |  |
| c1ccc2ccccc2c1 | inactive |  |
| C/C=C(C)/C=C/C=C(C)C | inactive |  |
| Clc1cc(Cl)c(Cl)cc1Cl | inactive |  |
| O=C1O[C@H](CO)[C@@H](O)[C@H](O)[C@H]1O | inactive |  |
| CCCCNC(N)=O | inactive |  |
| CCCCC(CC)COC(=O)CCCCCCCC(=O)OCC(CC)CCCC (stereo not given) | inactive |  |
| O=C1N=C(O)CN1/N=C/c1ccc(-c2ccc([N+](=O)[O-])cc2)o1 | inactive |  |
| CN(CCOc1ccc(CC2SC(=O)NC2=O)cc1)c1ccccn1 (stereo not given) | inactive |  |
| c1ccc2[nH]cnc2c1 | inactive |  |
| C=C(C)C(=O)OCCCCCC | inactive |  |
| NCc1cccc(CN)c1 | inactive |  |
| C[C@@H]1O[C@@H](OC[C@H]2O[C@@H](Oc3c(-c4ccc(O)c(O)c4)oc4cc(O)cc(O)c4c3=O)[C@H](O)[C@@H](O)[C@@H]2O)[C@H](O)[C@H](O)[C@H]1O | inactive |  |
| Cc1cc(O)cc(C)c1Cl | inactive |  |
| CCCCOCCOCCOC(=O)CCCCC(=O)OCCOCCOCCCC | inactive |  |
